Among all 39,000 compounds or so, about 3,300 (8.5%) were called active. This excerpt belongs to a sample that is enriched for actives.
tested on: HepG2; assay: cytotoxicity call (relative viability < 0.9); conditions: 10 µM

Question: For `C1=C(c2ccccc2)CC(c2ccccc2)=NN=C1c1ccccc1`, which cytotoxicity call is on record?
Answer: inactive

Question: How did the cytotoxicity call turn out when `O=C(C[C@@H]1CC=CC[C@H](NC(=O)OCC2c3ccccc3-c3ccccc32)C(=O)O[C@@H](c2ccccc2)CNC1=O)N[C@@H](CO)Cc1ccccc1` was run?
Answer: inactive

Question: How did the cytotoxicity call turn out when `CCCCCCCc1c(C)c(O)cc2c1[nH]c1ccccc12` was run?
Answer: inactive

Question: Which cytotoxicity call does the source give for `O=c1[nH]c(=O)c2cc(Br)ccc2[nH]1` here?
Answer: active

Question: For `CC(C)N1C[C@H](C)[C@@H](CN(C)Cc2ccc(Oc3ccccc3)cc2)Oc2c(NC(=O)c3ccccn3)cccc2C1=O`, which cytotoxicity call is on record?
Answer: inactive

Question: For `C[C@@H]1CN([C@@H](C)CO)C(=O)c2cccc(NC(=O)c3cnccn3)c2O[C@@H]1CN(C)S(=O)(=O)c1cccs1`, which cytotoxicity call is on record?
Answer: inactive

Question: How did the cytotoxicity call turn out when `COc1ccc(S(=O)(=O)N(C)C[C@@H]2Oc3c(NC(=O)c4cnccn4)cccc3C(=O)N([C@@H](C)CO)C[C@H]2C)cc1` was run?
Answer: inactive

Question: `COc1ccc(CN(C)C[C@H]2OCCCC[C@@H](C)Oc3ccc(NS(=O)(=O)c4ccc(F)cc4)cc3C(=O)N([C@H](C)CO)C[C@@H]2C)cc1` was tested. Which cytotoxicity call did it give?
Answer: inactive

Question: For `C[C@H]1CN([C@@H](C)CO)C(=O)c2cc(NC(=O)Nc3ccc(C(F)(F)F)cc3)ccc2O[C@@H]1CN(C)C(=O)Nc1ccc2c(c1)OCO2`, which cytotoxicity call is on record?
Answer: active

Question: For `C[C@@H]1CCCCO[C@H](CN(C)S(=O)(=O)c2cn(C)cn2)[C@@H](C)CN([C@@H](C)CO)C(=O)c2cc(NS(=O)(=O)c3cccs3)ccc2O1`, which cytotoxicity call is on record?
Answer: inactive

Question: With `C[C@H](CO)N1C[C@H](C)[C@H](CN(C)C(=O)Nc2ccc(F)cc2)OCCCC[C@H](C)Oc2ccc(NC(=O)c3ccncc3)cc2C1=O` as the compound, how does the cytotoxicity call read?
Answer: inactive

Question: With `CCCNC(=O)N1C[C@@H](O)COC[C@H]2O[C@@H](CC(=O)N3CCOCC3)CC[C@@H]21` as the compound, how does the cytotoxicity call read?
Answer: inactive

Question: `C[C@@H]1CN([C@H](C)CO)C(=O)c2cc(C#CC3CCCC3)cnc2O[C@@H]1CN(C)S(=O)(=O)c1cccc(F)c1` was tested. Which cytotoxicity call did it give?
Answer: inactive

Question: Which cytotoxicity call does the source give for `C[C@@H]1CCCCO[C@H](CN(C)C(=O)C2CCCCC2)[C@@H](C)CN([C@H](C)CO)C(=O)c2cc(NC(=O)C3CCCCC3)ccc2O1` here?
Answer: inactive

Question: `C[C@@H]1CN([C@H](C)CO)S(=O)(=O)c2ccc(C#CC3(O)CCCC3)cc2O[C@@H]1CN(C)C(=O)Nc1ccccc1` was tested. Which cytotoxicity call did it give?
Answer: active

Question: `Cn1cnc(CCNC(=O)C[C@@H]2CC[C@@H]3[C@H](COC[C@@H](O)CN3C(=O)Nc3ccc(C(F)(F)F)cc3)O2)c1` was tested. Which cytotoxicity call did it give?
Answer: inactive

Question: `Cc1ccc(S[C@]2(C(=O)NC(C)C)CC(=O)N(Cc3ccccc3Cl)[C@@H]2c2ccc(CO)cc2)cc1` was tested. Which cytotoxicity call did it give?
Answer: inactive

Question: Which cytotoxicity call does the source give for `C[C@@H]1CN([C@@H](C)CO)C(=O)c2cc(NC(=O)Nc3cccc4ccccc34)ccc2O[C@@H](C)CCCCO[C@H]1CN(C)C(=O)Nc1cccc2ccccc12` here?
Answer: inactive

Question: How did the cytotoxicity call turn out when `COc1ccc(NC(=O)N(C)C[C@H]2Oc3c(NC(=O)Nc4ccc(C(F)(F)F)cc4)cccc3C(=O)N([C@@H](C)CO)C[C@H]2C)cc1` was run?
Answer: active

Question: With `C[C@@H]1CCCCO[C@@H](CN(C)C(=O)Nc2ccc3c(c2)OCO3)[C@H](C)CN([C@@H](C)CO)C(=O)c2cc(NS(=O)(=O)c3ccc(F)cc3)ccc2O1` as the compound, how does the cytotoxicity call read?
Answer: inactive

Question: For `O=C(C[C@H]1CC[C@H]2[C@@H](COC[C@@H](O)CN2S(=O)(=O)c2ccccc2)O1)NCCN1CCCC1`, which cytotoxicity call is on record?
Answer: inactive

Question: `C[C@@H]1CCCCO[C@@H](CN(C)C(=O)Nc2ccc3c(c2)OCO3)[C@@H](C)CN([C@@H](C)CO)C(=O)c2cc(NC(=O)CCC(F)(F)F)ccc2O1` was tested. Which cytotoxicity call did it give?
Answer: inactive

Question: `Cc1cc(C)n(-c2nc(=O)cc(C)[nH]2)n1` was tested. Which cytotoxicity call did it give?
Answer: inactive

Question: `C[C@H]1CN([C@@H](C)CO)C(=O)Cc2cc(NC(=O)Nc3ccc(C(F)(F)F)cc3)ccc2O[C@H]1CN(C)C(=O)Nc1ccc(C(F)(F)F)cc1` was tested. Which cytotoxicity call did it give?
Answer: active

Question: How did the cytotoxicity call turn out when `CN(C)CC(=O)N1CC(=O)N2[C@@H](CO)[C@H](c3ccc(C#Cc4cccnc4)cc3)[C@@H]2C1` was run?
Answer: inactive

Question: For `Cc1ccc(S(=O)(=O)N(C)C[C@H]2OCCCC[C@H](C)Oc3ccc(NC(=O)NC4CCCCC4)cc3C(=O)N([C@H](C)CO)C[C@H]2C)cc1`, which cytotoxicity call is on record?
Answer: inactive

Question: `C[C@@H]1CCCCO[C@H](CN(C)Cc2ccc(Cl)c(Cl)c2)[C@@H](C)CN([C@@H](C)CO)C(=O)c2cc(NC(=O)Nc3ccc(C(F)(F)F)cc3)ccc2O1` was tested. Which cytotoxicity call did it give?
Answer: active

Question: Which cytotoxicity call does the source give for `C[C@@H]1CN([C@H](C)CO)C(=O)c2cccc(NS(=O)(=O)c3ccc(Cl)cc3)c2O[C@H]1CN(C)C(=O)Nc1ccc(C(F)(F)F)cc1` here?
Answer: inactive

Question: With `C[C@@H]1CN([C@H](C)CO)C(=O)c2cccc(NS(C)(=O)=O)c2O[C@H]1CN(C)C(=O)Nc1ccc2c(c1)OCO2` as the compound, how does the cytotoxicity call read?
Answer: inactive

Question: With `COc1ccc(NC(=O)N(C)C[C@@H]2OCCCC[C@@H](C)Oc3ccc(NC(=O)Nc4cccc5ccccc45)cc3C(=O)N([C@H](C)CO)C[C@@H]2C)cc1` as the compound, how does the cytotoxicity call read?
Answer: inactive

Question: With `C[C@H](CO)N1C[C@H](C)[C@@H](CN(C)Cc2ccc(Oc3ccccc3)cc2)Oc2ccc(NC(=O)CCC(F)(F)F)cc2C1=O` as the compound, how does the cytotoxicity call read?
Answer: inactive

Question: Which cytotoxicity call does the source give for `COc1ccc(COC[C@]23NC(=O)N[C@H](c4ccccc4O2)[C@H]3COC(=O)NCCCCCC(=O)NO)cc1` here?
Answer: inactive

Question: With `C=CC1=C(C)C(=Cc2[nH]c(Cc3[nH]c(C=C4NC(=O)C(C)=C4C=C)c(C)c3CCC(=O)O)c(CCC(=O)O)c2C)NC1=O` as the compound, how does the cytotoxicity call read?
Answer: inactive

Question: Which cytotoxicity call does the source give for `O=C(C[C@H]1C=C[C@@H](NC(=O)CN2CCOCC2)[C@@H](CO)O1)NCc1cccc(F)c1` here?
Answer: inactive

Question: How did the cytotoxicity call turn out when `COc1ccc(NC(=O)Nc2ccc3c(c2)CC(=O)N([C@H](C)CO)C[C@@H](C)[C@@H](CN(C)Cc2ccc(C(F)(F)F)cc2)O3)cc1` was run?
Answer: active

Question: How did the cytotoxicity call turn out when `CC(C)NC(=O)Nc1ccc2c(c1)C(=O)N([C@@H](C)CO)C[C@H](C)[C@@H](CN(C)CC1CCCCC1)OCCCC[C@H](C)O2` was run?
Answer: inactive

Question: How did the cytotoxicity call turn out when `C[C@@H]1CN([C@@H](C)CO)C(=O)Cc2cc(NS(=O)(=O)c3ccc(F)cc3)ccc2O[C@@H]1CN(C)Cc1ccncc1` was run?
Answer: inactive

Question: How did the cytotoxicity call turn out when `CO[C@H]1CN(C)C(=O)c2ccc(NC(=O)CC(F)(F)F)cc2OC[C@H](C)N(S(=O)(=O)c2cn(C)cn2)C[C@H]1C` was run?
Answer: inactive

Question: `COc1ccc(S(=O)(=O)N(C)C[C@@H]2OCCCC[C@@H](C)Oc3ccc(NC(=O)c4ccccc4)cc3C(=O)N([C@H](C)CO)C[C@@H]2C)cc1` was tested. Which cytotoxicity call did it give?
Answer: inactive

Question: For `CN1CCN(C(=O)C[C@H]2CC[C@H]3[C@@H](COC[C@@H](O)CN3C(=O)C3CCCC3)O2)CC1`, which cytotoxicity call is on record?
Answer: inactive

Reference: the antibiotic and cytotoxicity screens of Wong et al. (2023)
